Experimental findings from PubChem BioAssay AID652283 (National Center for Advancing Translational Sciences (NCATS), 2013) are described below.

Where “and” joins values, the source holds several entries; their conditions need not be identical. Identical values can stand only once. Inconclusive results are not listed. Some structures have more than one record in an assay (separate samples or runs), and their calls can disagree. Calls of active or inactive are those of the source. Calls follow the shape of the dose curve; as a rule, active = well fitted inhibition curve with a large enough effect; inconclusive = small, poorly fitted or top-dose-only effect; inactive = no such curve, though single readings can be large or run the other way.

The assay can be described thus: qHTS Assay for Lipid Storage Modulators: COS7 Assay against Probe and Analogs. As to conditions: COS7 lipid droplet area, BODIPY imaging, 18 h; cells loaded with 400 µM oleic acid. From the text:
Storing lipids as a reservoir for energy or the anabolism of elementary metabolites is a common feature of probably all cells and is conserved from bacteria to humans. The universal cellular lipid storage organelle is the so-called lipid storage droplet (LD). Although ubiquitous, LDs share a simple structure composed of a hydrophobic core that harbors the storage lipids, which is shielded by a droplet-specific phospholipid monolayer to which proteins are attached. The current model of LD biogenesis involves an incorporation of the lipid core into the membrane leaflets of the endoplasmic reticulum (ER) followed by a subsequent budding-like maturation of a LD, which ultimately pinches off. Once released, LD volume can increase by localized lipogenesis or fusion of existing droplets. Storage lipids are re-mobilized enzymatically by lipase activity. Lipase regulation in the adipocyte is heavily studied and involves multiple components including catecholamine signaling, the LD-associated proteins Perilipin and comparative gene identification-58 (CGI-58) and at least two lipases named hormone sensitive lipase (HSL) and adipocyte triglyceride lipase (ATGL). LD regulation outside of the adipocyte is poorly understood and only few components are known. However, there is an urgent need to learn more about ectopic fat depots as mislocalized storage of lipids, for example in the liver or muscle, is an eminent health problem associated with insulin resistance or the metabolic syndrome. We developed a laser-scanning cytometer assay to enable 1,536-well screening and combined the results of the small molecules screen with an RNAi database based on lipid storage. In this assay we tested analogs of the probe against a mammalian cell line (COS7), to see if these small molecules could disrupt lipid storage. NIH Molecular Libraries Probe Production Centers Network [MLPCN] NIH Chemical Genomics Center [NCGC] MLPCN Grant: MH085686 Assay Submitter (PI): Mathias Beller, Max-Planck-Institut fur Biophysikalische Chemie
COS7 cells were obtained from ATCC (CRL-1651), 5500 cells/well were dispensed into Corning 96 well imaging plate (catalog # 3340), and cultured in 100 uL of 1:1 DMEM medium (PAA) contain 10% fetal bovine serum (FBS) for 24 hours at 37 degrees C, 95% humidity, and 5% CO2. The medium was exchanged for compound treatment. Compound treatment occurred in 150 microL serum reduced medium (5% FBS) and 0.2% DMSO in presence of 400 microM oleic acid for 17-18 h. Cells were then fixed (3.7 % formaldehyde in PBS, 5 min), permeabilized (0.1% Triton X100, 5 min) and washed three times with PBS. Lipid droplets (1:2000 BODIPY 493/503) and nuclei (1:1000 Hoechst 33342) were stained for 1h. Imaging was performed in a Zeiss Axiovert automatic microscope. Number of lipid droplet accumulated in […] cells were analyzed using visual examination of the microscopic images and additional quantification by image segmentation using Cell Profiler.
As for `O=C(CCCCCCC(=O)Nc1ccccc1)NO`, the max response is -18.2% (inactive).

As to `CCOC(=O)C1CCN(C(=O)CNC(=O)Nc2ccccc2Cl)CC1`, the max response was 11.1% (inactive).

On to `CCOc1ccc(CCNC(=O)C2(c3ccccc3)CC2)cc1OCC`, for which the max response is 2.24% (inactive).

Consider `CCOc1ccc(CCNC(=O)c2cc3sccc3n2CC=C(C)C)cc1OCC`, for which the Potency is 2.35 µM (active).

In the case of `O=C(O)CCc1ccc(NCc2cccc(Oc3ccccc3)c2)cc1`, the max response was -0.35% (inactive).

Take `O=C(NC1CCCc2c1cnn2-c1ccc(F)cc1F)c1ccc(C2(C(F)(F)F)N=N2)cc1` (stereo not given): the max response is 3.15% (inactive).

Consider `O=C(NC1CCCc2c1cnn2-c1cccc(O)c1)c1ccccn1` (stereo not given), for which the Potency is 4.18 µM (active).

As for `CCn1c(C(=O)NCc2ccc(OC)c(OC)c2)cc2sccc21`, the max response is 0.0567% (inactive).

With `CC1=C(C(=O)NC2CCCc3c2cnn3-c2ccc(F)cc2F)OCCO1` (stereo not given), the Potency was 13.2 µM (active).

`CCOC(=O)C1CCN(C(=O)C(C)(C)NC(=O)Nc2ccc([N+](=O)[O-])cc2)CC1`: the max response is 8.04% (inactive).

With `CCOc1ccc(CCNC(=O)c2cc3c(s2)CCC3)cc1OCC`, the Potency was 11.8 µM (active).

Consider `CCOC(=O)C1CCN(C(=O)C(C)(C)NC(=O)Nc2cccc(C(=O)OC)c2)CC1`, for which the max response was 9.87% (inactive).

In the case of `CCOc1ccc(CCNC(=O)c2cc3ccccc3n2C)cc1OCC`, the Potency was 16.6 µM (active).

Turning to `O=C(NC1CCCc2c1cnn2-c1ccc(O)cc1)c1ccccn1` (stereo not given), the Potency was 10.5 µM (active).

For `CCOC(=O)C1CCN(C(=O)C(C)(C)NC(=O)Nc2ccc(F)c(F)c2)CC1`, the max response is -20.8% (inactive).

As to `CCOC(=O)C1CCN(C(=O)C(C)(C)NC(=O)Nc2ccc(-c3ccccc3)cc2)CC1`, the Potency is 10.5 µM (active).

`CCOC(=O)C1CCN(C(=O)C(C)(C)NC(=O)Nc2cccc(OC)c2)CC1`: the Potency was 16.6 µM (active).

As for `CCOc1ccc(CCNC(=O)c2cc3sccc3n2C(C)C)cc1OCC`, the Potency is 1.18 µM (active).

For the compound `O=C(N[C@H]1CCCc2c1cnn2-c1ccc(F)cc1F)c1ccccn1`, the max response is 6.84% (inactive).

With `CCOc1ccc(CCNC(=O)C2COc3ccccc3O2)cc1OCC` (stereo not given), the Potency was 18.7 µM (active).

For `CCOc1ccc(CCNC(C)=O)cc1OCC`, the max response was -6.62% (inactive).

Regarding `O=C(NC1CCCc2c1cnn2-c1ccc(F)cc1F)c1ccn[nH]1` (stereo not given), the max response is -5.9% (inactive).

For `CCOC(=O)C1CCN(C(=O)C(C)(C)NC(=O)Nc2ccc(C#N)cc2)CC1`, the max response was -15.2% (inactive).

For the compound `CCOc1ccc(CCNC(=O)c2csc(Br)n2)cc1OCC`, the max response was -17.2% (inactive).

In the case of `CC(C)(C)OC(=O)NC1CCCc2c1cnn2-c1ccc(F)cc1F` (stereo not given), the max response is 3.11% (inactive).

Consider `CCOc1ccc(CCNC(=O)c2cc3sccc3n2Cc2ccccc2)c(F)c1OCC`, for which the Potency was 16.6 µM (active).

On to `CCOC(=O)C1CCN(C(=O)C(C)(C)NC(=O)Nc2cccc(-c3csc(C)n3)c2)CC1`, for which the max response is 3.3% (inactive).

As to `CCOc1ccc(CCNC(=O)Cc2ccccc2)cc1OCC`, the max response was -10.6% (inactive).

In the case of `O=C(NC1CCCc2c1cnn2-c1ccc(F)cc1F)c1cccc(=O)[nH]1` (stereo not given), the max response is 14.9% (inactive).

For `CCn1c(C(=O)NCCc2ccc(OC)c(OC)c2)cc2sccc21`, the max response is 3.82% (inactive).

For the compound `CC(C)Oc1ccc(CCNC(=O)c2cc3sccc3n2Cc2ccccc2)cc1OC(C)C`, the Potency is 1.66 µM (active).

On to `O=C(NC1CCCc2c1cnn2-c1ccc(F)cc1F)c1ccccn1` (stereo not given), for which the max response is 16% (inactive); the Potency is 16.6 µM (active) and 14.8 µM (active).

Regarding `O=C(Cc1ccccc1)NC1CCCc2c1cnn2-c1ccc(F)cc1F` (stereo not given), the max response is 1.55% (inactive).

Regarding `CCOc1ccc(CCNC(=O)c2cc3ccccc3o2)cc1OCC`, the Potency is 29.6 µM (active).

As for `CC(C)(C)OC(=O)NCCOCCOCCOc1cccc(-n2ncc3c2CCCC3NC(=O)c2ccccn2)c1` (stereo not given), the Potency is 14.8 µM (active).

As for `CCOc1ccc(CCNC(=O)c2cc3sccc3[nH]2)cc1OCC`, the max response was -4.32% (inactive).

With `CCOc1ccc(CCNC(=O)c2cc3sccc3n2Cc2ccncc2)cc1OCC`, the Potency was 2.96 µM (active).

On to `CC1(C)CCC(c2ccc(Cl)cc2)=C(CN2CCN(c3ccc(C(=O)NS(=O)(=O)c4ccc(N[C@H](CCN5CCOCC5)CSc5ccccc5)c(S(=O)(=O)C(F)(F)F)c4)cc3)CC2)C1`, for which the Potency was 3.72 µM (active).

For `CCNC(=O)C1CCN(C(=O)C(C)(C)NC(=O)Nc2ccccc2Cl)CC1`, the max response was -3.83% (inactive).
